From PubChem BioAssay
Sa RN4220 lethal: kills Staphylococcus aureus RN4220; S. aureus RN4220 growth, OD600, 16 h; 330,000 tested, 0.33% active; inhibition, % (test concentration not listed); AID 1259311; in the data active = inhibition above about 85%;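 also: plate controls were untreated cells for no effect and reference antibiotic for full effect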
CCHFV vOTU inh: CCHFV vOTU protease inhibition | 370,000 tested, 0.55% active | Pep-AMC fluorescence | AID 651958 | inhibition, % at 11.5 µM; in the data active = inhibition above about 30%; also: 0% = vehicle wells with enzyme and 100% = no enzyme wells
ugtP null kill: kills S. aureus RN4220 lacking UgtP; S. aureus RN4220 ugtP deletion, OD600 growth, 16 h; growth inhibition, % (no concentration beside the values); 330,000 tested, 0.54% active; in the data active = growth inhibition above about 68%;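 also: plate controls were untreated wells for no effect and antibiotic for full effect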
PrP 5UTR inh: inhibition of PrP 5' UTR reporter expression; cell-based PrP 5' UTR mRNA reporter, plate reader; inhibition, % (concentration not given with the values); 340,000 tested, 0.35% active; in the data active = inhibition above about 52%; also: 0 = median of the neutral control wells
PrPC TRFRET: reduces human prion protein on the cell surface; P04156; cell surface PrPC, TR-FRET read-out; inhibition, % at 13.8 µM; 370,000 tested, 0.43% active; in the data active = inhibition above about 24%; also: 0% = median of the test wells and 100% = reference compound wells
PfHsp40 yeast: compounds rescuing yeast from Plasmodium falciparum HSP40 toxicity; S. cerevisiae expressing PfHsp40, growth rescue, ATP luminescence; growth rescue, % at 12.5 µM; 340,000 tested, 0.68% active; AID 504582; in the data active = growth rescue above about 28%, passing the limit was not always enough; inconclusive = no clear call, values can overlap the other calls;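 also: yeast W303a lacking pdr1 and pdr3 grown in galactose medium; growth measured after three days at 30 °C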
PrP 5UTR single: prion 5' UTR mRNA inhibition, cherry-pick retest; shares compounds with PrP 5UTR inh; cell-based prion protein 5' UTR reporter, plate reader; inhibition, % at 2.5 µM; 1,100 tested, 48% active; in the data active = inhibition above about 54%; inconclusive = no clear call, values can overlap the other calls
* hit, by the source's call; ! = not active in a repeat. This is a sample that favours compounds with a hit; in the whole collection about 2.1% have one here.

`CCCCCC(=O)NC(=S)Nc1ccc(Br)cc1C` gave Sa RN4220 lethal -4, CCHFV vOTU inh -1, ugtP null kill 39, PrP 5UTR inh 57*, PrPC TRFRET 6, PfHsp40 yeast 0 and PrP 5UTR single 1.
For COc1cc(C2c3cc4c(cc3C(OC3OC5COC(c6cccs6)OC5C(O)C3O)C3COC(=O)C23)OCO4)cc(OC)c1O (stereo not drawn) the results were CCHFV vOTU inh 1, PrP 5UTR inh 71*, PrPC TRFRET 13, PfHsp40 yeast 1 and PrP 5UTR single 61*.
Screening COc1ccc(S(=O)(=O)NCC(c2cccnc2)N2CCN(c3ccc(F)cc3)CC2)cc1C (stereo not drawn) returned Sa RN4220 lethal -18, CCHFV vOTU inh -2, ugtP null kill -10, PrP 5UTR inh 52*, PrPC TRFRET 0, PfHsp40 yeast -1 and PrP 5UTR single -2.
For CCOC1OC(C(=O)NCc2nc3ccccc3[nH]2)=CC(C2CC2)C1CCCO (stereo not drawn) the results were Sa RN4220 lethal 2 and ugtP null kill -1.
`C(=NNc1nc2ccccc2[nH]1)c1ccccn1` gave Sa RN4220 lethal 2 and ugtP null kill 0.
`C#C[C@]1(O)CC[C@H]2[C@@H]3CCc4cc(OC5CCCC5)ccc4[C@H]3CC[C@@]21C` gave CCHFV vOTU inh -1, PrP 5UTR inh 61*!, PrPC TRFRET -2, PfHsp40 yeast 4 and PrP 5UTR single -13.
For NC(=O)c1cc([N+](=O)[O-])ccc1NCc1ccc(N)cc1 the results were CCHFV vOTU inh 9, PrP 5UTR inh 74*, PrPC TRFRET -19, PfHsp40 yeast 0 and PrP 5UTR single 75*.
For Cc1ccccc1C(=O)NNC(=O)C12CC3CC(CC(C3)C1)C2 the results were Sa RN4220 lethal 3, CCHFV vOTU inh -9, ugtP null kill 11, PrP 5UTR inh 88*, PrPC TRFRET 8, PfHsp40 yeast 1 and PrP 5UTR single -16.
CCOC(=O)C1C2COc3ccccc3C2N2C(=O)c3cc(F)ccc3NC(=O)[C@@]12C (stereo partly drawn) was read as Sa RN4220 lethal 1 and ugtP null kill -10.
`O=C(c1ccc2c3c(cccc13)CC2)C1CCCN(Cc2ccc(OCCO)cc2)C1` (stereo not drawn) gave Sa RN4220 lethal -4, CCHFV vOTU inh -57, ugtP null kill 1, PrP 5UTR inh 87*, PrPC TRFRET -7, PfHsp40 yeast -1 and PrP 5UTR single -18.
Screening O=C(Nc1nc(-c2ccccn2)cs1)c1cc(Cl)ccc1[N+](=O)[O-] returned Sa RN4220 lethal 38, CCHFV vOTU inh -11, ugtP null kill 10, PrP 5UTR inh 26, PrPC TRFRET 16 and PfHsp40 yeast 0.
`CCN1C/C(=C/c2cccc([N+](=O)[O-])c2)C(=O)/C(=C/c2cccc([N+](=O)[O-])c2)C1` gave Sa RN4220 lethal 4, CCHFV vOTU inh 24, ugtP null kill -3, PrP 5UTR inh 66*, PrPC TRFRET -13, PfHsp40 yeast 0 and PrP 5UTR single 61*.
`Cc1c(C(=O)O)cccc1-n1c(C)cc(C=NNC(=O)c2cc3ccccc3o2)c1C` gave Sa RN4220 lethal 4 and ugtP null kill 3.
For COc1ccc2c(c1)C1=NN(C(C)=CC(C)=O)C(c3cccc(F)c3)C1CC2 (stereo not drawn) the results were Sa RN4220 lethal -1 and ugtP null kill -8.
For COC(=O)C(=O)C1CCc2c(Cl)cc(OC)c(OC)c2C1=O (stereo not drawn) the results were CCHFV vOTU inh -4, PrP 5UTR inh 94*, PrPC TRFRET -14, PfHsp40 yeast 0 and PrP 5UTR single -16.
`O=C(CN1C(=O)c2ccccc2S1(=O)=O)c1ccc2c(c1)OCCO2` gave Sa RN4220 lethal -2, CCHFV vOTU inh 1, ugtP null kill 7, PrP 5UTR inh 91*, PrPC TRFRET -8, PfHsp40 yeast 0 and PrP 5UTR single 93*.
O=C(COc1ccc(C=NNS(=O)(=O)c2ccccc2)cc1)Nc1cccc(Cl)c1 was read as Sa RN4220 lethal 2 and ugtP null kill 5.
`CCc1ccn2cc(-c3ccc4c(c3)OCO4)nc2c1` gave Sa RN4220 lethal 1, CCHFV vOTU inh -47, ugtP null kill 5, PrP 5UTR inh 74*, PrPC TRFRET -1, PfHsp40 yeast 0 and PrP 5UTR single 84*.
COc1ccc(C(=O)Nc2ccc(C)cn2)c(OC)c1 was read as Sa RN4220 lethal 3, CCHFV vOTU inh 0, ugtP null kill 8, PrP 5UTR inh 79*, PrPC TRFRET 2, PfHsp40 yeast -1 and PrP 5UTR single 75*.
`COC(=O)C1=C(c2ccc(OC(F)(F)F)cc2)CC2CCC1N2C(=O)NC1Cc2ccccc2C1` (stereo not drawn) gave Sa RN4220 lethal -4 and ugtP null kill -21.
COc1ccccc1OCCC(=O)OCC(=O)NCc1ccc(Cl)cc1 was read as Sa RN4220 lethal 11, CCHFV vOTU inh -4, ugtP null kill 11, PrP 5UTR inh -19, PrPC TRFRET 2 and PfHsp40 yeast 0.
Cc1ccc(/C=N/NC(=O)CSc2nc3ccccc3s2)o1 was read as CCHFV vOTU inh 9, PrP 5UTR inh -48, PrPC TRFRET 10 and PfHsp40 yeast -2.
Cc1sc(NC(=S)NC(=O)CCc2ccccc2)c(C(N)=O)c1C was read as Sa RN4220 lethal 5, CCHFV vOTU inh -10, ugtP null kill 14, PrP 5UTR inh 54*, PrPC TRFRET 15, PfHsp40 yeast -2 and PrP 5UTR single 81*.
`CC(=O)N(C)C1=C(O)c2ccccc2C(=O)C1=O` gave Sa RN4220 lethal 7, CCHFV vOTU inh 10, ugtP null kill 13, PrP 5UTR inh -14, PrPC TRFRET -29 and PfHsp40 yeast -2.
COC(=O)CCC(=O)NC(=S)Nc1sc(C)c(C)c1C(N)=O was read as CCHFV vOTU inh -3, PrP 5UTR inh 67*, PrPC TRFRET 9, PfHsp40 yeast -1 and PrP 5UTR single 86*.
CC(C)(C)c1ccc(C(=O)Nc2ccc(CC(=O)O)cc2)o1 was read as Sa RN4220 lethal 0, CCHFV vOTU inh -8, ugtP null kill 4, PrP 5UTR inh 72*, PrPC TRFRET 6, PfHsp40 yeast 0 and PrP 5UTR single 75*.
O=c1[nH]c2cc([N+](=O)[O-])ccc2c2ccc([N+](=O)[O-])cc12 was read as CCHFV vOTU inh 8, PrP 5UTR inh 88*, PrPC TRFRET 1, PfHsp40 yeast 0 and PrP 5UTR single -8.
Cc1cc(-c2ccccc2)cc(-c2ccccc2)[n+]1CCc1ccccc1 was read as Sa RN4220 lethal 6, CCHFV vOTU inh 3, ugtP null kill -7, PrP 5UTR inh -16, PrPC TRFRET 9 and PfHsp40 yeast 0.
For CCCCCC(=O)NN=Cc1ccccc1[N+](=O)[O-] the results were Sa RN4220 lethal 2 and ugtP null kill 4.
